According to article PMC7819943, “Rice protein-binding microarrays: a tool to detect cis-acting elements near promoter regions in rice”:
Over roughly 35,000 sequences, “fluorescence intensity (a.u.)” has its median near 10,000; the highest 2% begin near 52,000. What follows is part of a selection rich in the highest values, with near analogues and random picks from the rest.

target: T1, OsWOX13 (Oryza sativa, UniProt Q5QMM3 1-267); assay: protein-binding microarray (RPBM); PBS, 2% BSA, 51.3 ng/ul salmon testes DNA, 50 uM zinc acetate, 200 nM TF, 25 C, 1 h; high values mean tight binding; conditions: protein: recombinant; tags: N-terminal polyhistidine and DsRed monomer fusion (pET32a); label: CyDye5-dUTP incorporated in the synthesized complementary strand; 3' TTTTT single-stranded linker to array surface; dsDNA, one strand shown
T1 sequence: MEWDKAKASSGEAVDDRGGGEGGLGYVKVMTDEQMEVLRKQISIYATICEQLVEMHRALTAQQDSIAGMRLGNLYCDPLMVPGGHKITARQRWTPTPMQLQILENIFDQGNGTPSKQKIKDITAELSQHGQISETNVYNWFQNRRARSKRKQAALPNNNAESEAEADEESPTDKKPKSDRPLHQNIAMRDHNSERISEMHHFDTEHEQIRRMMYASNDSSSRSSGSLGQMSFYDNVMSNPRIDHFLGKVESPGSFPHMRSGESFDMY
Procedure, shortened: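 Binding signal is defined as the fluorescence intensity of each feature in arbitrary units, read on an Axon 4000B scanner. Transcription factors with N-terminal polyhistidine and DsRed fusions came from E. coli BL21-CodonPlus and were purified on Ni–NTA. They were incubated at 200 nM for 1 h at 25 °C on a custom Agilent array that had been made double-stranded with Cy5-dUTP, with 50 µM zinc acetate present, and the array was washed.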

| Sequence | binding signal |
| --- | --- |
| GGTGATTGCATTTGATTGGGTGGAAAAGGTTTGATTTTGTCGGAGTCACCTAGTGCAG | 64900 fluorescence intensity (a.u.) |
| CTAATTAGGTCCAGGACATTAAATGGGTTGATTACGTCACCGGAGTCACCTAGTGCAG | 8450 fluorescence intensity (a.u.) |
| GCCGGGAGGGAGGGAGGGAGGGAGGGAGGGAGACCCCGCACGGAGTCACCTAGTGCAG | 9960 fluorescence intensity (a.u.) |
| CATTGATTTTGTTTTATTATTTTGGTTGGTGGTGCCGTGTCGGAGTCACCTAGTGCAG | 39100 fluorescence intensity (a.u.) |
| CTTTAATTGGTGCTTGTTAAACCTCTTAGTGCTTGTTAAACGGAGTCACCTAGTGCAG | 29200 fluorescence intensity (a.u.) |
| CTGATTTGCAGTTCGTTCGTGCCTCTCACAATCAAACCCCCGGAGTCACCTAGTGCAG | 14300 fluorescence intensity (a.u.) |
| CAACAGGATTGGAAGTGATCAGAGACAGGCAATGAAATCCCGGAGTCACCTAGTGCAG | 8460 fluorescence intensity (a.u.) |
| ATAAATAGTAATTGACATTAAGAATGGGACCCACACTCTACGGAGTCACCTAGTGCAG | 53000 fluorescence intensity (a.u.) |
| ACCATCATCAATTGATAGTTCTTGTTTCTCTAGTAGTAAGCGGAGTCACCTAGTGCAG | 9360 fluorescence intensity (a.u.) |
| CTGATTTGACTGAATGAATGAATTAATTAATGAGATGTATCGGAGTCACCTAGTGCAG | 61600 fluorescence intensity (a.u.) |
| CCATTAGATTAGCACTAATTATCATACTTAGTCATTAGCTCGGAGTCACCTAGTGCAG | 59100 fluorescence intensity (a.u.) |
| TCTAAACATATCCAGATAAATTATTCTGAGATGAGTCTCACGGAGTCACCTAGTGCAG | 3670 fluorescence intensity (a.u.) |
| TTGATTGCGAATGATTGGAGCTGGTTGCTGTTGCTAGATCCGGAGTCACCTAGTGCAG | 57800 fluorescence intensity (a.u.) |
| TCATGTAATTGTTGATAAGAGTGTCAGAATTCAGATAGTGCGGAGTCACCTAGTGCAG | 13500 fluorescence intensity (a.u.) |
| ATTTAATAGTATTAAACGTAGATTACTGATAAAACCTATTCGGAGTCACCTAGTGCAG | 4260 fluorescence intensity (a.u.) |
| GTTGGTTAATTGCAATTTAATTGTTGTATTGTAAGAGTCTCGGAGTCACCTAGTGCAG | 56100 fluorescence intensity (a.u.) |
| ACCCCGAGCTGATTATCTCTGAACGTACGATCAAGCCGTCCGGAGTCACCTAGTGCAG | 6180 fluorescence intensity (a.u.) |
| AAACAAACTAACATGGATTGATTTTCTATAGGATGGAGGGCGGAGTCACCTAGTGCAG | 25200 fluorescence intensity (a.u.) |
| GTGTATCATCTAGGTCCTAAATTGACACATCCCCTCTAGGCGGAGTCACCTAGTGCAG | 10100 fluorescence intensity (a.u.) |
| TCCTGATTGTTCACAATTGTGCTAGTTCAAACAAGGCAAACGGAGTCACCTAGTGCAG | 24800 fluorescence intensity (a.u.) |
| TCATAATTGGATGGCATTGTACTGTGATTTGTTTGTGTTGCGGAGTCACCTAGTGCAG | 49200 fluorescence intensity (a.u.) |

| Sequence | binding signal |
| --- | --- |
| CACGAAATTAATTTAGCTCTACATCCGTTCTGTTTATGAACGGAGTCACCTAGTGCAG | 8960 fluorescence intensity (a.u.) |
| GTAATTAATTAACATTGCAATTAAGCACATAAGTTAATCACGGAGTCACCTAGTGCAG | 27000 fluorescence intensity (a.u.) |
| GCCTAATTAATCCGTCATTAGCAAATGTTTATTGTAGCACCGGAGTCACCTAGTGCAG | 38200 fluorescence intensity (a.u.) |
| ATATATATAATTAGGATTGTTATATGCATAGGTTTGCATTCGGAGTCACCTAGTGCAG | 18400 fluorescence intensity (a.u.) |
| TAATTAATTAATTGATTGATTGATTTGAAACTGATTAATTCGGAGTCACCTAGTGCAG | 56200 fluorescence intensity (a.u.) |
| GCGTCCATCTAATCTAATCTAACCACCCTGCACGAATCGCCGGAGTCACCTAGTGCAG | 8750 fluorescence intensity (a.u.) |
| ATGATTGATGTCTTTTATTTTCTTTGTACTAAGGAGCTTGCGGAGTCACCTAGTGCAG | 62700 fluorescence intensity (a.u.) |
| GGTTGGATGGTTGGATTTGATGTGGATTTGAATTGTTATGCGGAGTCACCTAGTGCAG | 7890 fluorescence intensity (a.u.) |
| TCGATTGACTGGACGAGGAATAGTAACCCTGCACATTGTGCGGAGTCACCTAGTGCAG | 44100 fluorescence intensity (a.u.) |
| AATAAATCTATAATTTTATGATATTATGACTTAAATCTATCGGAGTCACCTAGTGCAG | 4790 fluorescence intensity (a.u.) |
| AGAAAATTAATGTTCAACAAACTCGTCACAAATTAAGTTTCGGAGTCACCTAGTGCAG | 13600 fluorescence intensity (a.u.) |
| CTTATGATTTTATTTAACCTGGTTTTGAAAGACAGGGGTTCGGAGTCACCTAGTGCAG | 18100 fluorescence intensity (a.u.) |
| GTTATGTAATTAAAACGTTGTTTTCTTCTAATATATTGTCCGGAGTCACCTAGTGCAG | 7150 fluorescence intensity (a.u.) |
| TTCCGATTGAGGAATGTTATTCACACAAGCGCAGGAGATGCGGAGTCACCTAGTGCAG | 4130 fluorescence intensity (a.u.) |
| CCAATTGACTATATATAACATAGTACTTGCTAGCTTAATTCGGAGTCACCTAGTGCAG | 3640 fluorescence intensity (a.u.) |
| TACTAATTACTACTAACCGTTAAAAGTAGCCGCCGGTTAACGGAGTCACCTAGTGCAG | 17800 fluorescence intensity (a.u.) |
| TTGATTTGAAAGGTACTACCTCTGTTTCAGGTTAGAAAGTCGGAGTCACCTAGTGCAG | 3380 fluorescence intensity (a.u.) |
| TTTAATTGAACTTGAGTGGTCCAGGTATTAAATGTGGGTCCGGAGTCACCTAGTGCAG | 52200 fluorescence intensity (a.u.) |
| CTTGTTATTGAATAATGGATTAACTAACTAATAACTAACGCGGAGTCACCTAGTGCAG | 12800 fluorescence intensity (a.u.) |
| GATGATGGATTGGAAAGGCAAGTAAGCTGGAGTAGGTGGTCGGAGTCACCTAGTGCAG | 38000 fluorescence intensity (a.u.) |
| CACTTAATCATATTCATCATATTCAAACGGGACCTAAGGGCGGAGTCACCTAGTGCAG | 8880 fluorescence intensity (a.u.) |
